Results published in PubChem BioAssay AID1159580 (chemical genetic matrix, 2015).
Several values for one entry are separate records, joined by “and”; a condition that tells them apart may be missing. Equal values may be shown once. Among all 5,500 compounds or so, about 2,000 (36%) were called active. Another 18% or so got no clear call; they are omitted. No stated cut-off is given here; in the data, active means normalized growth mostly below about 0.91 (no sharp cut-off); inconclusive means no clear call, values can overlap the other calls; inactive means mostly above about 0.92. Some of the results follow.

Assay: chemical genetic growth profiling, strain panel (AID 1159580);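 further: tested at 20 µM; growth read once vehicle control cultures reached saturation at 30 °C; 1 = growth at the plate median or of vehicle wells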
Conditions: S. cerevisiae deletion strains, growth OD

Measured: normalized growth

COc1ccc(-c2cc(=O)c3c(OC(C)=O)cc(OC(C)=O)cc3o2)cc1
active: locus YDR392W, strain spt3, stronger effect = lower value 0.646 | locus YER155C, strain BEM2 (second series), stronger effect = lower value 0.846
inactive: locus YAL013W, strain DEP1, stronger effect = lower value 0.955 | locus YAL021C, strain ccr4, stronger effect = lower value 0.947 | locus YAL026C, strain drs2, stronger effect = lower value 1.01 | locus YAL030W, strain snc1, stronger effect = lower value 0.99 | locus YBL061C, strain skt5, stronger effect = lower value 0.974 | locus YBR009C, strain hhf1, stronger effect = lower value 0.972 | locus YBR021W, strain FUR4, stronger effect = lower value 0.916 | locus YBR023C, strain chs3, stronger effect = lower value 0.972 | locus YBR171W, strain sec66, stronger effect = lower value 0.996 | locus YBR229C, strain ROT2, stronger effect = lower value 0.982 | locus YBR231C, strain swc5, stronger effect = lower value 0.922 | locus YBR279W, strain paf1, stronger effect = lower value 0.988 | locus YCL011C, strain gbp2, stronger effect = lower value 0.989 | locus YCL016C, strain dcc1, stronger effect = lower value 0.991 | locus YCL029C, strain bik1, stronger effect = lower value 0.958 | locus YCL061C, strain MRC1, stronger effect = lower value 0.989 | locus YCL069W, strain vba3, stronger effect = lower value 0.983 | locus YCR088W, strain abp1, stronger effect = lower value 0.996 | locus YDL005C, strain med2, stronger effect = lower value 0.991 | locus YDL035C, strain GPR1, stronger effect = lower value 0.975 | locus YDL040C, strain nat1, stronger effect = lower value 0.986 | locus YDL074C, strain BRE1, stronger effect = lower value 0.861 | locus YDL101C, strain DUN1, stronger effect = lower value 0.958 | locus YDL134C, strain PPH21, stronger effect = lower value 0.956 | locus YDL185W, strain tfp1, stronger effect = lower value 0.93 | locus YDL192W, strain arf1, stronger effect = lower value 0.965 | locus YDR001C, strain nth1, stronger effect = lower value 0.987 | locus YDR069C, strain doa4, stronger effect = lower value 0.981 | locus YDR101C, strain arx1, stronger effect = lower value 1 | locus YDR137W, strain rgp1, stronger effect = lower value 0.934 | locus YDR150W, strain NUM1, stronger effect = lower value 0.976 | locus YDR159W, strain sac3, stronger effect = lower value 0.974 | locus YDR162C, strain NBP2, stronger effect = lower value 0.948 | locus YDR195W, strain ref2 1 | locus YDR297W, strain sur2, stronger effect = lower value 0.98 | locus YDR318W, strain mcm21, stronger effect = lower value 0.936 | locus YDR334W, strain swr1, stronger effect = lower value 0.987 | locus YDR335W, strain msn5, stronger effect = lower value 0.995 | locus YDR388W, stronger effect = lower value 0.973 | locus YDR502C, strain sam2, stronger effect = lower value 0.94 | locus YEL003W, strain gim4, stronger effect = lower value 0.968 | locus YEL037C, strain rad23, stronger effect = lower value 1 | locus YEL061C, strain CIN8 (second series), stronger effect = lower value 0.991 | locus YEL061C, strain CIN8, stronger effect = lower value 0.982 | locus YER015W, strain faa2, stronger effect = lower value 0.97 | locus YER016W, strain bim1, stronger effect = lower value 0.991 | locus YER110C, stronger effect = lower value 0.95 | locus YER111C, strain swi4, stronger effect = lower value 1 | locus YER155C, strain BEM2, stronger effect = lower value 0.942 | locus YER167W, strain BCK2, stronger effect = lower value 0.993 | locus YFR010W, strain ubp6, stronger effect = lower value 1 | locus YGL078C, strain dbp3, stronger effect = lower value 0.961 | locus YGL086W, strain mad1, stronger effect = lower value 0.976 | locus YGL167C, strain pmr1, stronger effect = lower value 0.992 | locus YGL173C, strain kem1, stronger effect = lower value 0.982 | locus YGL227W, strain vid30, stronger effect = lower value 0.98 | locus YGL240W, strain doc1, stronger effect = lower value 0.985 | locus YGL248W, strain PDE1, stronger effect = lower value 0.935 | locus YGL253W, strain hxk2, stronger effect = lower value 0.97 | locus YGR135W, strain pre9, stronger effect = lower value 0.905 | locus YGR252W, strain gcn5, stronger effect = lower value 0.86 | locus YHR013C, strain ard1, stronger effect = lower value 0.968 | locus YHR027C, strain rpn1, stronger effect = lower value 0.991 | locus YHR030C, strain SLT2, stronger effect = lower value 0.972 and 0.893 | locus YHR079C, strain IRE1 (second series), stronger effect = lower value 0.972 | locus YHR079C, strain IRE1, stronger effect = lower value 0.864 | locus YHR094C, strain hxt1, stronger effect = lower value 0.97 | locus YHR129C, strain ARP1, stronger effect = lower value 0.938 | locus YHR142W, strain chs7, stronger effect = lower value 0.951 | locus YHR200W, strain rpn10, stronger effect = lower value 0.959 | locus YIL066C, strain RNR3, stronger effect = lower value 0.994 | locus YIL073C, strain SPO22, stronger effect = lower value 0.852 | locus YIL125W, strain kgd1, stronger effect = lower value 0.991 | locus YIR030C, strain dcg1, stronger effect = lower value 0.955 | locus YJL092W, strain hpr5, stronger effect = lower value 1 | locus YJL095W, strain BCK1 (second series), stronger effect = lower value 0.992 | locus YJL115W, strain asf1, stronger effect = lower value 0.989 | locus YJL129C, strain trk1, stronger effect = lower value 0.937 | locus YJL134W, strain LCB3, stronger effect = lower value 0.979 | locus YJL154C, strain vps35, stronger effect = lower value 0.997 | locus YJL164C, strain tpk1, stronger effect = lower value 0.98 | locus YJL166W, strain qcr8, stronger effect = lower value 0.953 | locus YJL168C, strain set2, stronger effect = lower value 0.97 | locus YJL187C, strain SWE1 (second series), stronger effect = lower value 0.927 | locus YJL187C, strain SWE1, stronger effect = lower value 1.01 | locus YJR043C, strain POL32, stronger effect = lower value 0.974
0.884 (inactive) and 0.878 (active): locus YJL095W, strain BCK1, stronger effect = lower value
